The panel holds about 83,000 compounds, 20% with a hit somewhere; the sample as a whole holds those more often.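 Compound tested at a single concentration for 48 hours in 96-well plates; a percent growth value below 10 was scored as active.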 Values without a mark were called inactive. Activity calls are given as the source filed them.
Tests used:
Test in all cases: NCI-60 one-dose screen, 48 h (100 = growth as untreated, 0 = no growth, -100 = all killed)
Details in all cases: 10 µM unless noted
NCI-H23 lung = system: NCI-H23 lung
NCI-H226 lung = system: NCI-H226 lung
NCI-H322M lung = system: NCI-H322M lung
HOP-62 NSCLC = system: HOP-62 NSCLC
NCI-H460 lung = system: NCI-H460 lung
HOP-92 NSCLC = system: HOP-92 NSCLC
NCI-H522 lung = system: NCI-H522 lung
786-0 renal = system: 786-0 renal
COLO 205 colon = system: COLO 205 colon
DU-145 prostate = system: DU-145 prostate
K-562 leukemia = system: K-562 leukemia
MALME-3M melanoma = system: MALME-3M melanoma
MDA-MB-231 breast = system: MDA-MB-231 breast
RXF 393 renal = system: RXF 393 renal
SF-268 CNS = system: SF-268 CNS
SF-295 CNS = system: SF-295 CNS
SF-539 CNS = system: SF-539 CNS
UACC-257 melanoma = system: UACC-257 melanoma
M14 melanoma = system: M14 melanoma
A549/ATCC NSCLC = system: A549/ATCC NSCLC

Structure (SMILES) | growth (NCI-H23 lung) [%] | growth (NCI-H226 lung) [%] | growth (NCI-H322M lung) [%] | growth (HOP-62 NSCLC) [%] | growth (NCI-H460 lung) | growth (HOP-92 NSCLC) [%] | growth (NCI-H522 lung) | growth (786-0 renal) [%] | growth (COLO 205 colon) | growth (DU-145 prostate) [%] | growth (K-562 leukemia) | growth (MALME-3M melanoma) | growth (MDA-MB-231 breast) [%] | growth (RXF 393 renal) | growth (SF-268 CNS) [%] | growth (SF-295 CNS) | growth (SF-539 CNS) [%] | growth (UACC-257 melanoma) [%] | growth (M14 melanoma) [%] | growth (A549/ATCC NSCLC)
CC/C(=C(/CC)c1ccc(O)cc1)c1ccc(O)cc1 | 75.8 | 82.7 | 77.6 | 70.8 | 85.6% | 58.1 | 61% | 80 | 97.6% | 84.1 | 27.5% | 54.5% | 58.7 | 65.1% | 63.9 | 43.9% | 68.3 | 68.9 | 43.9 | 
O=C(O)c1ccc2c(c1)C(=O)c1ccccc1C2=O | 103 | 92 | 102 | 90.9 | 105% | 93.9 | 98.6% | 103 | 100% | 98.5 | 88.7% | 102% | 94.1 | 110% | 98.3 | 100% | 97.7 |  | 101 | 
CC1(C)OC2C(COC(c3ccccc3)(c3ccccc3)c3ccccc3)OC(c3c[nH]c4c(N)ncnc34)C2O1 (centres undefined) | 62.9 | 72.9 | 71.3 | 81.6 | 41.1% | 59.5 | 55.9% | 62.8 | 68.3% |  | 32.4% | 93.5% | 75.7 | 79% | 57.4 | 57.9% | 90 | 74.9 | 52.5 | 44.7%
O=C1c2ccccc2Cc2cccc(Cl)c21 | 95.5 | 94.6 | 85.4 | 98.8 | 117% | 110 | 85.8% | 89.1 |  |  | 91.5% | 94.2% | 95.4 | 89.7% | 93 | 90.9% | 98.1 | 104 | 111 | 91.7%
Cc1cc(C(N)=O)cc(C)c1C(=O)OCCCl | 104 | 105 | 97.2 | 93.9 | 101% | 90.1 | 101% | 100 | 111% | 99.2 | 93.6% | 101% | 105 | 117% | 95 | 99.7% | 101 |  | 108 | 
Cc1cc(=O)oc2cc(O)cc(O)c12 | 107 | 97.7 | 103 | 87.2 | 99% | 100 | 88.7% | 98 | 110% | 103 | 102% | 90% | 89.8 | 114% | 97.7 | 103% | 92.4 |  | 102 | 
CCOc1cc(F)c([N+](=O)[O-])cc1[N+](=O)[O-] | 38.9 | 95.3 | 103 | 93.8 | 106% | 72.1 | -55.7% (active) | 59.9 | -48.4% (active) |  | 0.671% (active) | -19.2% (active) | 37.9 | 12.4% | 77.6 | 96.9% |  | 56.5 | 30.5 | 90.9%
CCN(CC)CCNc1ccc([N+](=O)[O-])c2sc3ccccc3c(=O)c12 | 34.6 | 18.4 | 14.2 | 16.9 | 3.12% (active) | 16.9 | 12.7% | 37.2 | 1.96% (active) |  | 10.2% | -8.2% (active) | 56.2 | 5.72% (active) | 32.2 | 7.95% (active) | 21.9 | 29.3 | 34.1 | 7.92% (active)
C1=C(c2ccccc2)c2ccccc2C1 | 98.5 | 96.3 | 78.4 | 94 | 99.5% | 74.8 | 96% | 86.4 |  | 109 | 88.3% |  |  | 106% | 96.6 | 91% | 99.5 | 133 | 92.2 | 106%
